The values that follow come from paper PMC12864922, “TDP-43 directly inhibits mRNA accumulation in neurites through modulation of mRNA stability”.

Over roughly 9,900 sequences, “r (bound/input frequency ratio)” has its median near 0.7; the highest 2% begin near 6.5. Many of the other results were omitted from the sample, so the highest values are more common in it than they were.

First the molecules themselves.
B1: ENSMUSG00000061578.897|Ksr2|214:218 (ssRNA)
RNA: GGGAGUUCUACAGUCCGACGAUCGCUUCGAUAUCCGCAUGCUAUCCUGGGACACUACCCAAACCCUAGCACUCUCCCAGUGACUCUCCUAUGAGUACAUAUGCCAUCCUGCUUCCUUUGUGGCAAAACCCUGGGUCACCCAGAGACAGAUUUCCCAGAAUCCCUGGGCCACUUCUCAAUUCUACCCAUGACAGACAUGUCCCAUCCAUGAGCCCAGAUAGUCAAAGACUUCAGCACAAGGGUGUUUAGAGUAGGCACACACGAAGUAUCAAUAAGGUUAUUGAGAUGAGGAUUUAGAAAGAUCCUCUUGCGGUCGCACUAGUGUGGAAUUCUCGGGUGUCAAGG
B2: ENSMUSG00000090935.723|Synj2bp (ssRNA)
RNA: GGGAGUUCUACAGUCCGACGAUCGCUUCGAUAUCCGCAUGCUAAACAUUGUUUUAUUCCUAGGUGCUCAGGACAGACUGAUCAACCUCCAGUAACAUAUGUGGUUAGUAAGUGCUUCAGCUUGUGUAGCCAUUAAUAACCAAGUCAUAGGAUUGUGAAUCUAAAAUACUCCUGGGUAAAAUUUGUAUUAGAAUGGAAAAAAAAAUGAGGGUCAGAAAGGUGAGCUAACUUCAAGUUAGAUACUCCCCUCUAUUUUGGUCUCAAAUUUGUUUUAGUGUGUCCACAACAUGAAAACAUACAAAAACUCUUGCGGUCGCACUAGUGUGGAAUUCUCGGGUGUCAAGG
B3: ENSMUSG00000058297.523|Spock2 (ssRNA)
RNA: GGGAGUUCUACAGUCCGACGAUCGCUUCGAUAUCCGCAUGCUAUGGGUGGGCACAGGUCUGCCUUGCUCCAGCCCCCUCCCUUGGUUUCUGUUGGUACCCAUUUGGCUUUUAUCUGCUUUCUGCUUCACCACUAAGUGCGUAGGUGGGGUCUUUUGAUAUCGGCUCCCCAAAGCCCAAGCCCACAGCCCUAGGAGAGAACCAGGGGCCCAUCUUUGACACCUGGGCCAUCACGAGCCCUCCCGCCUGCAGUUGUCCUAGGGAAAGACCUGGGGGUGCAAAAGGAGAUUCAAGACAUCCGUACCCUCUUGCGGUCGCACUAGUGUGGAAUUCUCGGGUGUCAAGG
B4: ENSMUSG00000004113.207|Cacna1b|52:56;242:246 (ssRNA)
RNA: GGGAGUUCUACAGUCCGACGAUCGCUUCGAUAUCCGCAUGCUAAGGAAGCAUCGGGUGGAUUGGGUGGGAGCUGCUCAGAGCAGCACGGGGGCUACACACUUAGGGACAUUGACAGUGUCCAUCAGCAUGUCAGAGAAGCAGCUGUAGUGCCCGUGUUUCUCCCUGAGUCAUGGGUUCUGAAGAAGCCAGAGCGGCACAAUGCGUGCUUGCAUGAGGCACUUUCAGCCUUUUUAAAUCUGACUCUCAGGGAUGGGAUGCCUGCCAAGUAGGGUGUAAUCUCUGUACACAUUUUAAAACAACAACUCUUGCGGUCGCACUAGUGUGGAAUUCUCGGGUGUCAAGG
B5: ENSMUSG00000032194.344|Kank2 (ssRNA)
RNA: GGGAGUUCUACAGUCCGACGAUCGCUUCGAUAUCCGCAUGCUAAACACCCACCAGUCUCUCCUCUCCUUCCCGCUAUACUCCAGUUUUCUUUCUACUCUGUGACCACGGUACAUCCAUGAAGACAGUGUUACACGUAAAUGAAGUAUUCUUUUCUUGUAAUCAUAUUUUAGAAAGUAAAAGGACUUAAUAAAGCUACAAAUAAAAACAUUGCCUCGUGUCUGUUUGUUCUCCUUCUUUUUAGGCUAGCCUUGAACUCCUGAUCCUCCUGCCUUCCAUCUCCCAAGUGCUGGGAUGACAGGCACCUCUUGCGGUCGCACUAGUGUGGAAUUCUCGGGUGUCAAGG
B6: ENSMUSG00000004113.341|Cacna1b|1:8;11:16 (ssRNA)
RNA: GGGAGUUCUACAGUCCGACGAUCGCUUCGAUAUCCGCAUGCUACACACACAAGCACACAUCAGCAAGUGGCUAUUGUCAACCAUAGGGCUAUGCAACAAAAGACACAUUACUAGAAACAAAACACAAGACCACCACUUGGUCUAGGGUUUCAGCAUGAUUGUGACCAAACCUUUUAUAGAAUUUCCUUAUACAAAGGCACAAUACCCUGAAACUUUAACAGAGUAUUUUAUUCCAGUAGGGUAAAAUUAAACGGGACUCUUGGACUGCGCAUGUGACUGCACCCACGUUGCAACAGAGAAGGACUCUUGCGGUCGCACUAGUGUGGAAUUCUCGGGUGUCAAGG
B7: ENSMUSG00000061578.75|Ksr2 (ssRNA)
RNA: GGGAGUUCUACAGUCCGACGAUCGCUUCGAUAUCCGCAUGCUAAUGGAACCAGAAACAAUACACCUGCUCCGUUGUCAAGGCUUCUAGGCCAAGGUCAGGGUAGGGAGGUGGGGUGGGUUAAACUUGCAAACAUCUGAUUUUAGAGGUCCCAUUCCAAGAUGGAAGUCACCGGUUGCCGCUGAGCACACAAUUCUGAAGGACAGUAGGCAGUCCUGCAGGUCUUUUUUAGCACAGGGCCUCUCUGGGGACCAGUCCCUGGCCUUCACCCUUCUCCCAUUUUGUAAGAACACUGUUCUAACUCACUCUUGCGGUCGCACUAGUGUGGAAUUCUCGGGUGUCAAGG
B8: ENSMUSG00000034801.114|Sos2 (ssRNA)
RNA: GGGAGUUCUACAGUCCGACGAUCGCUUCGAUAUCCGCAUGCUACCCCAGGUGAUCAGCAGCAUUGCUUCCUCGGCUCCCCAGUGCUGCCCUAGGCCAGUAUAAAGACUCUGUAUUGCACUGUAGACUCUGCUAGCAGACGGCACUGAGAGGAGCCAGCGCUCGAGGGCGUUCUCACGCCUGACUGAUAGAUACCUUUUUAGGGUGAUGAACUUACACAGAUGCAGAAGAUAUGGGGUGGUGGUCCUGGGUUUUAACCCUCUGACCGUCUUCUAGCUUCUAAUUUUGUUUGGUUUUUACAUCUACUCUUGCGGUCGCACUAGUGUGGAAUUCUCGGGUGUCAAGG

TDP-43, sequence (Q13148 whole entry): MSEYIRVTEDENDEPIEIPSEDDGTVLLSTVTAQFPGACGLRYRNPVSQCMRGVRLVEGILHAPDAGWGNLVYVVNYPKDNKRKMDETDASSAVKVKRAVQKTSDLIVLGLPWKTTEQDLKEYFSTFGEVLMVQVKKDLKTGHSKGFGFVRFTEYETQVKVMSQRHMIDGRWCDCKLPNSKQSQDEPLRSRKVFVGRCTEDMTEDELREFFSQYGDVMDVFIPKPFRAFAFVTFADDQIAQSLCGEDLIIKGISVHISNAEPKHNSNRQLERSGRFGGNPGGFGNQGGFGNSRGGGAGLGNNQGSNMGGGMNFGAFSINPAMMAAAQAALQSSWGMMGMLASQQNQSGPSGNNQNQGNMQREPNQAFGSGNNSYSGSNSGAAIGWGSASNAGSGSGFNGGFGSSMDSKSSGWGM

This assay has as its target TDP-43 (Homo sapiens, UniProt Q13148 1-414). The assay is described as follows: RNA Bind-n-Seq with designed 260-mer pool; 25 mM Tris-HCl, 150 mM KCl, 3 mM MgCl2, BSA (printed 500 mg/mL), 20 units/mL SUPERase IN; pH not stated; 500 nM RNA pool, 1 h, 4 C; TDP-43 5, 50, 500 nM; high values mean tight binding. Conditions: protein: recombinant; tags: SBP (GST cleaved off with PreScission; pGEX-GST-SBP). Summed up:
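Streptavidin beads captured recombinant SBP-tagged TDP-43 at 5, 50 or 500 nM, and the beads were incubated for 1 h at 4 °C with 500 nM of an in vitro-transcribed pool of 260-nt 3′ UTR oligos in 25 mM Tris-HCl, 150 mM KCl, 3 mM MgCl2, BSA and SUPERase IN. After washing, bound RNA was eluted with biotin, reverse transcribed, PCR-amplified and sequenced. Binding is reported as R, the mapped-read-normalized abundance of each oligo in the bound sample divided by its abundance in the input. Two independent protein batches served as duplicates.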
Regarding B1, the binding signal was 0.295 R (bound/input frequency ratio).
B2: the binding signal is 0.199 R (bound/input frequency ratio).
On to B3, for which the binding signal is 0.928 R (bound/input frequency ratio).
As for B4, the figure is 0.888 R (bound/input frequency ratio).
On to B5, for which the binding signal was 0.585 R (bound/input frequency ratio).
Regarding B6, the binding signal was 0.234 R (bound/input frequency ratio).
As for B7, the figure is 0.151 R (bound/input frequency ratio).
For B8, the binding signal is 0.44 R (bound/input frequency ratio).
